The results in this text go back to PubChem BioAssay (NCATS).

Molecules are shown by their SMILES. Inconclusive results are not listed. Where a call stands in place of a potency, no number is given. Active and inactive are the calls of the source. The call rests on the fitted dose curve; in most records, active means well fitted inhibition curve with a large enough effect; inconclusive means small, poorly fitted or top-dose-only effect; inactive means flat fitted curve, though single readings scatter.

Chain of Phospholipid hydroperoxide glutathione peroxidase GPX4 (Homo sapiens) (P36969 whole entry, looked up): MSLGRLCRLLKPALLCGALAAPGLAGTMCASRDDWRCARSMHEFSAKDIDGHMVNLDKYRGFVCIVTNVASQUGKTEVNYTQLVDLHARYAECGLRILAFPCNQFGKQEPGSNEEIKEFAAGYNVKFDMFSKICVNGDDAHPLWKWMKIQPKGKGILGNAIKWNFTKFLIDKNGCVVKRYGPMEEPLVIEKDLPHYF

This experiment concerns the target Phospholipid hydroperoxide glutathione peroxidase GPX4 (Homo sapiens) (UniProt P36969). In words: Primary qHTS Assay for Inhibitors of Recombinant Selenoprotein Glutathione Peroxidase 4 (GPX4) (AID 1845192). Further: nearly all actives have a fitted effect of over 65% in size. The conditions noted are these: recombinant GPX4, GR-coupled NADPH fluorescence, 15 min; series mostly up to 50 µM; activity change, negative = inhibition: at the top concentration. A digest of the protocol:
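NADPH consumption followed by fluorescence at 340/450 nm, t=0 and after 15 min at room temperature. Reaction started with cumene hydroperoxide (0.5 mM final) after 30 min compound–GPX4 preincubation; final 200 nM GPX4, 100 nM GR, 1 mM GSH, 0.5 mM NADPH.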
A general note: In qHTS, concentration-response curves come from the screen itself.
For the molecule `CC(N)[C@H](O)c1ccc(O)c(O)c1` (stereo not given in full), the outcome was inactive. Turning to `C[C@H](Cc1ccc2c(c1)OC(C(=O)O)(C(=O)O)O2)NC[C@H](O)c1cccc(Cl)c1`, the outcome was inactive.

In the case of `CC(=O)NBr`, the “activity change, negative = inhibition” value was -4.54% (inactive).

On to `C=CCN1C[C@@H](C)N([C@H](c2ccc(C(=O)N(CC)CC)cc2)c2cccc(OC)c2)C[C@@H]1C`, for which the “activity change, negative = inhibition” value was -8.55% (inactive). `CP(=O)(O)C1=CCNCC1`: the result was inactive.

Take `Cc1c2ccncc2c(C)c2c1[nH]c1ccccc12`: the “activity change, negative = inhibition” value is 0.063% (inactive). For the molecule `CC(C)(C)c1o[nH]c(=O)c1CC(N)C(=O)O` (stereo not given), the result was inactive. On the same count and under the same terms, the entry for `CCCCCCCCCCCCCC(=O)O[C@@H]1[C@@H](C)[C@@]2(O)[C@@H](C=C(CO)C[C@@]3(O)C(=O)C(C)=C[C@@H]23)C2C(C)(C)[C@@]21OC(C)=O` (stereo not given in full) is “inactive”. As for `C[N+]1(C)CCc2cc3c(cc2[C@H]1[C@@H]1OC(=O)c2c1ccc1c2OCO1)OCO3`, the “activity change, negative = inhibition” value was -18.4% (inactive). On to `OCc1cnc[nH]1`, for which the outcome was inactive. Still for that read-out and setting: the entry for `CO[C@H]1CC=C2CCN3CCC4=C(CC(=O)OC4)[C@]23C1` is “inactive”; for `C[N+]1(C)CCN(c2ccccc2)CC1` it is “inactive”. Still for that read-out and setting: the entry for `N[C@@H](Cn1oc(=O)[nH]c1=O)C(=O)O` is “inactive”; for `CC(C)NP(=O)(NC(C)C)OP(=O)(NC(C)C)NC(C)C` it is “inactive”. As for `CC(=O)OCC1=C(C(=O)O)N2C(=O)[C@@H](NC(=O)CCC[C@@H](N)C(=O)O)[C@H]2SC1`, the “activity change, negative = inhibition” value is 2.73% (inactive). The same measure, in the same setting: the figure for `CN1CC[C@@]2(C)c3cc(OC(=O)Nc4ccccc4)ccc3N(C)[C@@H]12` is -7.4% (inactive). For the molecule `CN(C(=O)Cc1ccc(Cl)c(Cl)c1)C(CN1CCCC1)c1cccc(OCC(=O)O)c1` (stereo not given), the result was inactive.

On to `COc1ccc2[nH]cc(CCN)c2c1`, for which the result was inactive.

On to `COC(=O)N1CCN(C(=O)Cc2ccc(Cl)c(Cl)c2)C(CN2CCCC2)C1` (stereo not given), for which the “activity change, negative = inhibition” value was -22.6% (inactive). In the case of `CCCC[N+]1(C)C2CC(OC(=O)[C@H](CO)c3ccccc3)CC1C1OC12` (stereo not given in full), the outcome was inactive. For `C=CCN1CCC23c4c5ccc(O)c4O[C@H]2C(=O)CC[C@@]3(O)C1C5` (stereo not given in full), the “activity change, negative = inhibition” value is 4.59% (inactive). Take `Clc1ccc(N2CC3CCC(C2)N3)nn1`: the result was inactive. Same read-out and setting: in the case of `CCS(=O)(=O)Nc1cccc(C(=C2CCCCC2)c2cnc[nH]2)c1` it was “inactive”. For the molecule `CC(C)(C)OC(=O)NC1[C@H]2CNC[C@@H]12` (stereo not given in full), the “activity change, negative = inhibition” value was 1.86% (inactive). The same measure, in the same setting: in the case of `Cc1o[nH]c(=O)c1CC(N)C(=O)O` (stereo not given) it was -12.8% (inactive). As for `Nc1cc2c(ncn2CCOCP(=O)(O)O)c(=O)[nH]1`, the result was inactive. `Nc1ccc(CCN2CCN(c3cccc(C(F)(F)F)c3)CC2)cc1`: the “activity change, negative = inhibition” value was -16.8% (inactive). The same measure, in the same setting: the figure for `NC(C(=O)O)c1cc(=O)[nH]o1` (stereo not given) is -3.62% (inactive). On to `CCN1C[C@@]2(COC)C3[C@@H](OC)C4[C@@H]1C3([C@@H]1C[C@]3(O)[C@H](OC(=O)c5ccccc5)[C@@H]1[C@]4(OC(C)=O)[C@@H](O)[C@@H]3OC)[C@H](OC)C[C@H]2O`, for which the outcome was inactive. On the same count and under the same terms, the entry for `C[N+](C)(C)CC#CCOC(=O)Nc1cccc(Cl)c1` is “inactive”. Take `CCCN(CCC)C1CCc2cccc(O)c2C1` (stereo not given): the “activity change, negative = inhibition” value was -12.7% (inactive). In the case of `COc1ccc(OC)c(C(O)C(C)N)c1` (stereo not given), the Potency result was “inactive”. As for `NC(=O)c1ccc(OCC(O)CN2CC=C(c3ccc(F)cc3)CC2)cc1` (stereo not given), the “activity change, negative = inhibition” value is 4.08% (inactive).

As to `C[N+](C)(C)CC#CCN1CCCC1=O`, the outcome was inactive. In the case of `NC(N)=Nc1ccc2[nH]c3c(c2c1)C[C@@]1(O)[C@H]2Cc4ccc(O)c5c4[C@@]1(CCN2CC1CC1)[C@H]3O5`, the “activity change, negative = inhibition” value was 1.1% (inactive). As for `CC(N)Cc1c[nH]c2ccc(OCc3cccs3)cc12` (stereo not given), the “activity change, negative = inhibition” value was -6.76% (inactive). For the molecule `CC1(C(=O)O)C2CCC(O2)C1(C)C(=O)O` (stereo not given), the outcome was inactive. For the molecule `NCC(CP(=O)(O)O)c1ccc(Cl)cc1` (stereo not given), the “activity change, negative = inhibition” value is -1.97% (inactive). The same measure, in the same setting: the figure for `O=C(NC1CN2CCC1CC2)c1cc2ccoc2cn1` (stereo not given) is -4.69% (inactive). On to `C#CCN[C@H](C)Cc1ccccc1`, for which the outcome was inactive.
